A selection: hits, their analogues and other compounds. The true share with any hit is near 12%.
USP30 inh: human USP30 deubiquitinase inhibition; 47,000 compounds, 5.3% hits; Q70CQ3; purified USP30, Ub-rhodamine cleavage fluorescence; inhibition, % at 25 µM
USP8 inh: inhibitors of human USP8 deubiquitinase; purified USP8, Ub-rhodamine cleavage fluorescence, 30 min; AID 1645853; inhibition, % at 20 µM; 47,000 compounds, 4.2% hits
USP17 block: human USP17-like deubiquitinase inhibition; purified USP17, Ub-rhodamine cleavage fluorescence, 3 h; 47,000 compounds, 6.5% hits; AID 1645855; A8MUK1; inhibition, % at 50 µM
Target sequence (A8MUK1 whole entry, looked up): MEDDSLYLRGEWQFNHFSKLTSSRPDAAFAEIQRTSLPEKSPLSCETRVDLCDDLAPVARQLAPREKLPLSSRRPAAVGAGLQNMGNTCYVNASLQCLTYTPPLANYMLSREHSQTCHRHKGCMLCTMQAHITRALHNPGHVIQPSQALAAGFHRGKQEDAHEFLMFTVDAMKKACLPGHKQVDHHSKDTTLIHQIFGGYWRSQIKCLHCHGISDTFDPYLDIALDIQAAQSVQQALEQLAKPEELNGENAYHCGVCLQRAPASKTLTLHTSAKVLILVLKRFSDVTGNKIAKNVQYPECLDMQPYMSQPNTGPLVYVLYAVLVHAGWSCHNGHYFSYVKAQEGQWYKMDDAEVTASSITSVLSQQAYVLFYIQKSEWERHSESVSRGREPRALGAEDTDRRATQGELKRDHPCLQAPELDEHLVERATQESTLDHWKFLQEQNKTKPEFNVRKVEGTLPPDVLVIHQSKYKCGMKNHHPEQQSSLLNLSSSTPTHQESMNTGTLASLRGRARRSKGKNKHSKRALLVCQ
Starred values were filed as active, the others as inactive; nt = no result shown. Cut-off read from the data, not from the text of the source: active = inhibition above about 30%; inactive = the rest.

SMILES	USP30 inh	USP8 inh	USP17 block
Cc1ccc2nc(N3C(=O)c4oc5ccccc5c(=O)c4C3c3ccc(C)o3)sc2c1 (configuration not stated)	41*	10	40*
CCOCCc1nnc(NC(=O)C(=O)c2cc(C)n(-c3ccc(F)cc3)c2C)s1	-17	0	7
CC(C)c1nc(C(N)=O)c2[nH]c(=O)n(-c3ccc(Cl)cc3)c2n1	14	10	3
Cc1cccc(NC(=O)Cc2nnc3c(-c4nc(C5CC5)no4)cccn23)c1	-432	83*	-180
CNC(=O)c1cc2nc(N(C)C)n(-c3ccccc3)c2s1	-6	77*	54*
Cc1cc(Br)ccc1NC(=O)CSc1nc2c(cc1C#N)C(=O)CCC2	-15	8	nt
Cc1cc(C)c2cc(CN(C(=O)Nc3ccc(F)cc3)C3CCCC3)c(=O)[nH]c2c1	-2	-1	0
O=C(NCCc1ccccc1)c1ccccc1-c1ccccc1C(=O)NCCc1ccccc1	32*	12	11
Cn1cc2cccc(NC(=O)c3ccc(F)cc3)c2n1	-3	91*	87*
CC1Cc2ccccc2N1Cc1cc[nH]c(=O)c1 (configuration not stated)	-311	45*	-34
c1cc(-c2ccc(-c3noc([C@@H]4CCCN4C4CCOCC4)n3)cn2)ccn1	-37	0	-13
CCN1CCc2nc(NC(=O)COc3ccc4ccccc4c3)sc2C1	-26	-31	-12
Cc1cccc(NC(=O)Cn2c(=O)n(Cc3ccc(F)cc3)c(=O)c3sccc32)c1	35*	4	69*
COc1ccc(C(=O)OC(C(=O)c2c[nH]c3ccccc23)c2ccccc2)c(OC)c1 (configuration not stated)	-210	-13	-23
Cc1noc(C)c1CSc1ncccc1C(=O)Nc1ccnn1C(C)C1CC1 (configuration not stated)	-14	-27	-16
COc1ccc2nc(C(=O)NCc3ccc4c(c3)OCO4)cn2n1	0	-9	-6
CN(C)CCCNC(=O)c1cc2cn(C3CCCC3)cc2s1	-37	63*	6
O=C(CCn1c(=O)c2ccccc2n(Cc2ccc(F)cc2Cl)c1=O)NCc1ccco1	15	48*	38*
COc1ccc2nc(SCC(=O)Nc3ccc(NC(C)=O)cc3)c(C)cc2c1	30	69*	59*
Cc1ccc(C)c(N2CCn3c2nc2c3c(=O)[nH]c(=O)n2C)c1	15	0	1
COc1ccc(NC(=O)CSc2ccc(-c3ccccc3C)nn2)cc1OC	5	-38	-6
O=C(Nc1cccc(-c2nnc3n2CCCCC3)c1)c1ccccc1C(F)(F)F	-7	0	1
Cn1nccc1-c1cncc(CC2CCN(C(=O)C(C)(C)C)CC2)n1	10	2	6
Cc1ccc(NC(=O)c2nnn(-c3cccc(F)c3)c2C)cc1C	12	16	13
Cc1ccc(Cn2nnc3c(=O)[nH]c(C4CCN(C(=O)CC(C)(C)C)CC4)nc32)cc1	29	10	10
SMILES	USP30 inh	USP8 inh	USP17 block
Cc1onc(C(=O)NCc2ccc3c(c2)OCO3)c1CN1CCOCC1	-9	4	-6
O=C(Nc1cc(F)c2nc(N3CCOCC3)ccc2c1)C1CCCCC1	-38	71*	22
COC(=O)C12Oc3cc4c(c(O)c3C(O)=C1C(=O)CCC2O)C1C=CC2(C4)C(=O)c3cc(C)cc(O)c3C(O)=C2C1=O (configuration not stated)	-63	-59	48*
O=S(=O)(c1ccccc1Cl)N1CCN(c2ccc3nnc(-c4ccco4)n3n2)CC1	38*	50*	72*
COc1ccc(S(=O)(=O)N2CCOCC2)cc1NC(=O)COc1ccc(C)cc1	0	-9	-2
COc1ccc(NS(=O)(=O)/C=C/c2ccc(OC)c(OC)c2)cc1	14	16	-2
CC(C)CC(=O)N1CCC(c2nc3c(nnn3Cc3ccccc3)c(=O)[nH]2)CC1	3	4	0
Cc1sc(-c2cccnc2)nc1OC(=O)c1ccc(Cl)c(Cl)c1	62*	-26	38*
O=C(NCC1CCCO1)c1n[nH]c2c1CCCCCC2 (configuration not stated)	20	-7	3
CC(=O)c1cccc(NC(=O)C2(c3ccc(Cl)cc3)CCC2)c1	-4	10	7
COc1cccc(C(=O)Nc2cc3c4c(c2)CC(=O)N4CCC3)c1	-18	65*	17
O=C(O)C1CCN(C(=O)[C@H](Cc2ccccc2)n2c(=O)[nH]c3ccccc3c2=O)CC1	10	2	8
O=C(CNc1ccccc1Oc1ccccc1)N1CCOCC1	24	16	19
COc1ccc2c(c1)C(=O)C/C(=C\c1ccc(Cl)cc1)C2	20	21	20
CC(=O)N[C@@]12CCN(CC(=O)Nc3cccc(F)c3C)C[C@@H]1CN(C(C)=O)C2	-15	-10	-10
CS(=O)(=O)N(CC(=O)N1CCC(Cc2ccccc2)CC1)c1cccc2ccccc12	8	0	5
COc1cc(C(=O)OCc2csc(-c3ccccc3)n2)ccc1OCC(=O)Nc1ccc(F)cc1	-66	6	49*
CCOC(=O)N1CCN(S(=O)(=O)c2ccc(C(=O)Nc3ccccc3-c3nc4ccccc4[nH]3)cc2)CC1	17	18	17
Cc1cc(C)c2nc(NC(=O)c3cn(Cc4ccccc4)nc3-c3cccnc3)sc2c1	-114	-42	-41
O=C(Nc1ccc(C(F)(F)F)cc1)C1CC(=O)N(c2ccc3c(c2)OCCO3)C1 (configuration not stated)	34*	25	35*
COc1cccc(OCCCSc2nc3ccccc3[nH]2)c1	2	0	9
CCn1c(=O)c(NCc2ccc(Cl)cc2)nc2ccncc21	34*	-5	48*
CCS(=O)(=O)N1CCCc2cc(C(=O)NC(c3ccccc3)c3ccccc3)ccc21	26	-7	-4
CCN1C(=O)[C@H]2CN(c3ncccn3)C[C@H]2C12CCN(S(=O)(=O)CC(C)C)CC2	-3	-7	-5
NS(=O)(=O)c1ccc(CNS(=O)(=O)/C=C/c2ccccc2)cc1	78*	18	86*
SMILES	USP30 inh	USP8 inh	USP17 block
O=C(Cn1c(=O)n(Cc2ccc3c(c2)OCO3)c(=O)c2ccccc21)NCC1CCCO1 (configuration not stated)	24	22	8
N#Cc1cccc(CN2CC[C@H](c3nnc(-c4cccnc4)o3)C2)c1	6	54*	1
Fc1ccccc1-c1nnc(SCc2ccccc2)n1Cc1ccccc1	56*	29	48*
Cc1cc(C)n2ncc(C(=O)NCCCN3CCCC3=O)c2n1	7	2	0
CC(C)Nc1nc2c(cc1C(=O)N1CCCC1)CCNCC2	-76	-1	-12
Cc1nc(N(Cc2ccccc2)C(=O)c2ccccc2)sc1-c1ccccc1	12	2	4
COc1ccccc1NS(=O)(=O)c1cc([N+](=O)[O-])ccc1NCC1COc2ccccc2O1 (configuration not stated)	22	3	6
CC1CCN(CC2C(=O)O[C@@]34[C@H]2CC[C@@H](C)[C@@H]3CC[C@@]2(C)O[C@@H]42)CC1 (some centres not stated)	6	0	-11
O=C(NCc1ccc2c(c1)OCO2)c1nnc(Cc2ccc(F)cc2)o1	22	9	56*
CCCn1c(NC(=O)Cc2ccc(OC)c(OC)c2)nc2ccccc21	-20	64*	10
